Results published in PubChem BioAssay (NCATS).
Inconclusive results are not listed. The source made the active and inactive calls. Calls follow the shape of the dose curve; as a rule, active = well fitted activation curve with a large enough effect; inconclusive = small, poorly fitted or top-dose-only effect; inactive = flat fitted curve, though single readings scatter.

What follows are compounds tested against D(1A) dopamine receptor (Homo sapiens) (UniProt P21728) (assay: HTS Assay for Allosteric Agonists of the Human D1 Dopamine Receptor: Primary Screen for Agonists (AID 488981)). Details: Inducible HEK293 T-REx D1 cells, calcium-flux fluorescence, 180 s kinetic; series mostly up to 41.8 µM.
D(1A) dopamine receptor (Homo sapiens), sequence (P21728 whole entry, looked up): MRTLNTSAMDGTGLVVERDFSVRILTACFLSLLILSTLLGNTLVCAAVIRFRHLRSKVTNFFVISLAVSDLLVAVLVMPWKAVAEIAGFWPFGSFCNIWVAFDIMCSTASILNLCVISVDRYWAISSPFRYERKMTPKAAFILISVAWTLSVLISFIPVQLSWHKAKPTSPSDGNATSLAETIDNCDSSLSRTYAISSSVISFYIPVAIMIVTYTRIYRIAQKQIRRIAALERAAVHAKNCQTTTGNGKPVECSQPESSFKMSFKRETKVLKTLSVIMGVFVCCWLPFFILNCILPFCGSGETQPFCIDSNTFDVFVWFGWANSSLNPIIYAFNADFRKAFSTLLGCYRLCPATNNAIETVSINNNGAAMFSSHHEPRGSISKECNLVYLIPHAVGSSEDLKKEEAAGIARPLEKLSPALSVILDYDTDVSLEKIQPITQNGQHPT
Description: Dopamine receptors (DARs) are involved in the etiology and/or therapy of a number of neuropsychiatric and endocrine disorders. For instance, all receptor-based antiparkinsonian drugs work via stimulating the […] DAR subtype whereas all FDA-approved antipsychotic agents are antagonists of this receptor. […] There are three different types of allosteric modulators that we are seeking, two of which will stimulate or augment receptor signaling, allosteric agonists and potentiators, while the third, allosteric antagonists, will attenuate receptor signaling. The present primary screening assay measures compound agonism by tracking calcium flux in a […], inducible Hek293 Trex D1 cell line.
Freshly passaged cells are plated in 1536 well black, clear bottom plates at a density of 4000 cells/well in 3 ul of complete media containing 1x tetracycline inducer. After an overnight incubation at 30 C in 5% CO2, cells are loaded with 2 ul of the no wash Calcium Assay Kit (ABD Bioquest) and incubated at room temperature for 30 to 90 minutes. A 10 cycle (1 second/cycle) baseline measurement is taken and then the FDSS online 1536 pintool delivers 23 nl of compound library (as well as dopamine controls) to the plate. The plate is measured for kinetically at 1 cycle/sec for 180 seconds and is considered to be the agonist portion of the assay (eg, compounds which activate a positive calcium response during this portion are flagged as potential agonists). Following the 180 second read, 1 ul of an EC20 of dopamine is delivered by an onboard pipette head. Measurements are taken kinetically for an additional 180 seconds.
In the case of NC(=NCc1ccccc1)NC(=O)c1nc(Cl)c(N)nc1N, the outcome is reported as “inactive”.
With COc1cc2c(cc1OC)C1CC(=O)C(CC(C)C)CN1CC2 (centres undefined) the outcome was “inactive”.
For CC1(C)C(=O)N(CCN2CCC(C(=O)c3ccc(F)cc3)CC2)c2ccccc21, the outcome was “inactive”.
In the case of Oc1ccc2ccccc2c1SSc1c(O)ccc2ccccc12, the outcome is reported as “inactive”.
For CC(=O)O[C@H]1C(=O)[C@@]2(C)C([C@H](OC(=O)c3ccccc3)[C@]3(O)C[C@H](OC(=O)[C@H](O)[C@@H](NC(=O)c4ccccc4)c4ccccc4)C(C)=C1C3(C)C)[C@]1(OC(C)=O)CO[C@@H]1C[C@@H]2O (some centres undefined), the outcome was “inactive”.
For COc1ccccc1N1CCN(CCN(C(=O)C2CCCCC2)c2ccccn2)CC1, the outcome was “inactive”.
With O=c1ccc2ccc(O)c(O)c2o1 the outcome was “inactive”.
With O=C1c2c(O)cc(O)cc2OC(c2ccc(O)c(O)c2)C1O (centres undefined) the outcome was “inactive”.
For Cc1cc(O)c2c(c1)C(=O)c1cc(O)cc(O)c1C2=O, the outcome was “inactive”.
O=c1c(O)c(-c2cc(O)c(O)c(O)c2)oc2cc(O)cc(O)c12 was tested, and the outcome was “inactive”.
In the case of Cc1c(OCC(F)(F)F)ccnc1CS(=O)c1nc2ccccc2[nH]1 (centres undefined), the outcome is reported as “inactive”.
O=C1NC(=O)C(c2ccccc2[N+](=O)[O-])=C1Nc1ccc(O)c(Cl)c1 was tested, and the outcome was “inactive”.
COc1cc2nc(N3CCN(C(=O)C4CCCO4)CC3)nc(N)c2cc1OC (centres undefined) was tested, and the outcome was “inactive”.
With CC(C)c1ccc2c(c1)c(SC(C)(C)C)c(CC(C)(C)C(=O)O)n2Cc1ccc(Cl)cc1 the outcome was “inactive”.
With OC(CN1CCN(c2cccc(Cl)c2)CC1)C(c1ccccc1)c1ccccc1 (centres undefined) the outcome was “inactive”.
For NNc1nncc2ccccc12, the outcome was “inactive”.
With CC1(C)NC(=O)N(c2ccc([N+](=O)[O-])c(C(F)(F)F)c2)C1=O the outcome was “inactive”.
With O=c1cc(N2CCOCC2)oc2c(-c3ccccc3)cccc12 the outcome was “inactive”.
In the case of O=Nc1c(-c2c(O)[nH]c3cc(Br)ccc23)[nH]c2ccccc12, the outcome is reported as “inactive”.
C[C@@H](N)C1CCC(C(=O)Nc2ccncc2)CC1 (some centres undefined) was tested, and the outcome was “inactive”.
In the case of O=C(O)c1cccnc1Nc1cccc(C(F)(F)F)c1, the outcome is reported as “inactive”.
With COc1ccc2cc([C@H](C)C(=O)O)ccc2c1 the outcome was “inactive”.
O=C(CCc1ccc(O)cc1)c1c(O)cc(O)cc1O was tested, and the outcome was “inactive”.
In the case of Nc1ccn([C@@H]2O[C@H](CO)[C@@H](O)C2O)c(=O)n1 (some centres undefined), the outcome is reported as “inactive”.
With CCOC(=O)C(C)Oc1cccc2c(=O)n(CC(=O)Nc3ccc4c(c3)OCCO4)ccc12 (centres undefined) the outcome was “inactive”.
O=C(c1ccccc1)c1ccc2n1CCC2C(=O)O (centres undefined) was tested, and the outcome was “inactive”.
In the case of Nc1nc(OCc2ccccc2)c2[nH]cnc2n1, the outcome is reported as “inactive”.
In the case of O=C1c2ccccc2-c2n[nH]c3cccc1c23, the outcome is reported as “inactive”.
Nc1nc(N)c(N=O)c(OCC2CCCCC2)n1 was tested, and the outcome was “inactive”.
For CN(C)CCCC1(c2ccc(F)cc2)OCc2cc(C#N)ccc21 (centres undefined), the outcome was “inactive”.
Oc1ccc(-c2nc(-c3ccc(F)cc3)c(-c3ccncc3)[nH]2)cc1 was tested, and the outcome was “inactive”.
NCCCCNCCCN was tested, and the outcome was “inactive”.
For O=c1c(O)c(-c2ccc(O)cc2O)oc2cc(O)cc(O)c12, the outcome was “inactive”.
For Cc1cccc(C#Cc2ccccc2)n1, the outcome was “inactive”.
